Pf growth 96h – Primary qHTS for delayed death inhibitors of the malarial parasite plastid, 96 hour incubation; P. falciparum luciferase reporter growth, 96 h; AID 504834, 2011; 320,000 tested, 6.9% active; Potency, µM (titrated, usually from 28.7 µM), hits mostly inhibitors
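Erythrocytes infected with luciferase-expressing P. falciparum were dispensed at 2% hematocrit and 0.05% parasitemia (final), then incubated with compounds 96 hours at 37 C in 5% CO2. Luminescence after detection reagent addition reported growth.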
Cycloheximide cs – Cycloheximide Counterscreen for Small Molecule Inhibitors of Shiga Toxin; max response, %; 300,000 tested, 12% active; cell reporter, cycloheximide protein synthesis inhibition counterscreen; AID 2314, 2010; in the data active = max response mostly above about 13%, no sharp cut-off; inactive = mostly below about 14%; note: read at 38.3 µM for the half of the compounds with a filed dose
Lassa entry inh – qHTS for Inhibitors of binding or entry into cells for Lassa Virus; Lassa virus pseudotype entry inhibition, cell reporter; Potency, µM (titrated, usually from 37.9 µM), actives largely listed as inhibitors; 300,000 tested, 1.2% active; AID 540256, 2011; calls by dose curve; tested in HEK293 cells; note: nearly all actives have a fitted effect of over 50% in size
Pf growth 48h – Primary qHTS for delayed death inhibitors of the malarial parasite plastid, 48 hour incubation | P. falciparum luciferase growth in erythrocytes, 48 h | Potency, µM (series often up to 28.7 µM), usual class: inhibitors | 310,000 tested, 5.9% active
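Compounds are pin-transferred into medium, infected erythrocytes (2% hematocrit, 0.1% parasitemia final) are added, and plates sit one parasite generation at 37 C in 5% CO2. Detection reagent is then added and luminescence measured.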
Marburg entry inh – qHTS for inhibitors of binding or entry into cells for Marburg Virus; Marburg virus pseudotyped entry inhibition, cell reporter; Potency, µM (titrated, usually from 37.8 µM), actives largely listed as inhibitors; 300,000 tested, 1.8% active; AID 540276, 2011; calls by dose curve; tested in HEK293 cells
Shiga inhibitor – A qHTS for Small Molecule Inhibitors of Shiga Toxin; inhibition, % at 38.7 µM; 290,000 tested, 9.2% active; Vero cells, Shiga toxin protein synthesis inhibition reporter; in the data active = inhibition mostly above about 28%, no sharp cut-off; inactive = mostly below about 43%
A number is an active result; – = inactive; ? = inconclusive; · = not tested or not shown; + = active, no number. Most compounds without a hit are left out; they make up all but 19% or so of the library. Unless noted, calls come from the whole dose curve; as a rule, active = well fitted inhibition curve with a large enough effect; inconclusive = small, poorly fitted or top-dose-only effect, or another doubt; inactive = no such curve, though single readings can be large or run the other way.

SMILES | Pf growth 96h | Cycloheximide cs | Lassa entry inh | Pf growth 48h | Marburg entry inh | Shiga inhibitor
O=C(CCC(=O)c1ccc(Br)cc1)Nc1cccc(C(F)(F)F)c1 | – | – | – | – | – | –
O=C(NNC(=O)c1ccc2ccccc2c1)c1ccc(Cl)c(Cl)c1 | · | · | – | · | – | ·
CCOC(=O)c1[nH]c2ccc(Br)cc2c1NC(=O)CCN1CCN(C(=O)OCC)CC1 | – | – | – | 10.4µM | – | –
COc1ccc(C(=O)NCCCCc2ccccc2)cc1 | · | · | – | · | ? | ·
CCCCC(=O)NC1(C(F)(F)F)C(=O)N(CC(C)C)C2=C1C(=O)CC(C)(C)C2 (stereo unspecified) | – | – | – | – | – | 43.7
COC(=O)COc1ccc2oc(-c3ccc(OC)cc3)cc(=O)c2c1 | · | · | – | · | ? | ·
COC(=O)c1cc2ccsc2n1CC(=O)Nc1ccc(N(C)C)cc1 | – | – | – | – | – | –
CCNc1[nH]c(=O)n(C)c(=O)c1N=O | ? | – | – | ? | ? | –
CN(C)C(=O)COC(=O)c1ccccc1NC(=O)c1ccco1 | – | – | · | – | · | –
CC(C)C(NC(=O)OCc1ccccc1)C(=O)NC1CCCCC1 (stereo unspecified) | – | – | – | – | – | –
CC1CCCC(C)N1C(=O)COC(=O)c1ccc([N+](=O)[O-])o1 (stereo unspecified) | · | · | – | · | – | ·
O=C(O)c1cc2n(n1)C(C(F)(F)F)CC(C1CC1)N2 (stereo unspecified) | – | – | · | 2.1µM | · | –
O=C1c2ccccc2C(=O)C1c1ccc(O)cc1 | ? | 28 | – | – | – | 70
Cc1ccc(C(=O)COC(=O)CN2C(=O)C3C4CCC(C4)C3C2=O)cc1[N+](=O)[O-] (stereo unspecified) | – | – | – | – | – | –
CCSc1nnc2c3cc(CC)ccc3n(C)c2n1 | ? | + | · | – | · | –
CCC(=O)OCC(=O)Nc1ccc2c(c1)OCO2 | – | – | – | – | – | –
CCCS(=O)(=O)c1cscc1NC(=O)c1c(-c2c(F)cccc2Cl)noc1C | ? | – | – | ? | ? | –
O=C(Nc1ccc([N+](=O)[O-])cc1)N1CCCCCC1 | ? | 40.8 | – | – | ? | 50.5
O=C(CN=C1NC(=O)C(c2ccccc2)(c2ccccc2)N1)NCc1ccc(F)cc1 | – | – | – | – | – | –
C=CCN(Cc1ccc(Cl)s1)C(=O)c1cc(S(=O)(=O)N2CCOCC2)ccc1F | ? | · | · | 13µM | · | ·
O=C1c2ccccc2C(O)N1Cc1ccc2c(c1)OCO2 (stereo unspecified) | – | – | · | · | · | –
O=C1CSC(=S)N1c1cccc(F)c1 | 10.4µM | – | · | – | · | –
COc1ccc(CC2=CC(=O)c3ccccc3C2=O)cc1 | – | 56 | · | ? | · | 123
NS(=O)(=O)c1ccc(NC(=O)/C=C/c2cccs2)cc1 | – | 11 | – | – | – | –
CC(C)(C)NC(=O)c1cc(-c2ccc3c(c2)OCO3)nc2ccccc12 | – | – | – | – | – | –
SMILES | Pf growth 96h | Cycloheximide cs | Lassa entry inh | Pf growth 48h | Marburg entry inh | Shiga inhibitor
COc1ccc(NC(=O)CN(c2ccccc2F)S(=O)(=O)c2ccc(C)cc2)cc1 | – | – | · | – | · | –
CCn1nc(NS(=O)(=O)c2ccc(NC(C)=O)cc2)c2cc3ccc(C)cc3nc21 | ? | – | · | – | · | –
CC(=O)c1cnc(Nc2cccc(C)c2)s1 | – | 48.1 | – | – | ? | 118.8
Cc1ccc(OCC(=O)c2cc(C)n(-c3cc(C)on3)c2C)c([N+](=O)[O-])n1 | ? | · | – | ? | – | ·
COCCOc1ccc(C(F)(F)F)cc1Nc1nc2ccccc2o1 | – | 30.4 | – | – | – | 100.2
CCOc1cc(/C=N/NC(=O)c2ccc(=O)n(C)c2)ccc1O | 3.3µM | – | · | – | – | –
CCOC(=O)c1nc(Nc2ccc(Nc3ccccc3)cc2)c2ccccc2n1 | ? | – | · | ? | · | –
CCOC(=O)CSc1nc2ccccc2c(=O)n1Cc1ccco1 | – | – | – | – | – | –
CC(=O)c1ccc(NC(=O)CSC(C)C)cc1 | · | – | – | · | ? | –
O=C(NCC1CCOCC1)c1cc(COc2ccc(F)cc2F)on1 | – | – | · | – | · | –
c1ccc(CN2CCN(c3nc(-c4ccccc4)nc(-n4ccnc4)n3)CC2)cc1 | – | – | – | 3.7µM | ? | –
Cc1cc(C)c(NC(=S)NC(NC(=O)c2ccccc2)C(Cl)(Cl)Cl)c(C)c1 (stereo unspecified) | – | – | ? | 3.3µM | ? | –
CC(=O)N/N=C\c1ccccc1OC/C=C/c1ccccc1 | ? | 22 | – | – | ? | –
CC(Oc1ccc(F)cc1)C(=O)N(CCC1=CCCCC1)c1c(N)n(Cc2ccccc2)c(=O)[nH]c1=O (stereo unspecified) | 9.3µM | · | – | ? | ? | ·
CCc1ccc(N2C(=O)NC(=O)/C(=C\c3cccn3CCOc3ccc(C(C)C)cc3)C2=O)cc1 | – | 73 | ? | – | ? | +
COc1cccc(/C=N/N2C(=O)C3C4c5ccccc5C(c5ccccc54)C3C2=O)c1OC (stereo unspecified) | – | – | · | – | – | –
CC(C)CNc1nnnc2c1sc1nc(N3CCOCC3)c3c(c12)CCCC3 | 1.31µM | – | – | 1.65µM | – | –
O=C(Nc1ccc(O)c2c(=O)cc(-c3ccccc3Cl)oc12)c1ccc(Cl)cc1Cl | ? | – | · | – | · | –
COc1cc(SC)ccc1C(=O)Nc1ccc(C)cc1 | ? | 36 | ? | – | – | 69
CC1Cc2nc(SCC(=O)Nc3ccc(F)cc3F)n(C)c(=O)c2S1 (stereo unspecified) | ? | – | – | 6.6µM | ? | –
CCCC(=O)Nc1ccc(NC(=O)Cc2ccccc2)cn1 | · | – | – | – | – | –
CC(=O)Oc1ccc(N2C(=O)C3C(C2=O)C(C(=O)c2ccc(Cl)cc2)N2CCCC32)cc1 (stereo unspecified) | – | 29 | ? | – | – | –
COc1ccccc1N(CC(=O)N/N=C/c1c(O)ccc2ccccc12)S(C)(=O)=O | – | – | 9.2µM | – | ? | –
CC(=O)Oc1ccccc1C(=O)N1CCN(S(=O)(=O)c2ccc3ccccc3c2)CC1 | ? | – | · | · | · | –
CC1CCN(CCCNC(=O)c2ccc(CSCc3cccc(Cl)c3)o2)CC1 | ? | – | – | · | 12µM | –
SMILES | Pf growth 96h | Cycloheximide cs | Lassa entry inh | Pf growth 48h | Marburg entry inh | Shiga inhibitor
Cc1cc(-c2nc3ccccc3[nH]2)ccc1N | ? | – | ? | – | ? | 144
Cc1cc(C(=O)NNC(=O)c2cccs2)c(C)o1 | – | · | · | – | · | ·
CSc1ccc(-c2nnn(CC(=O)NCc3ccccc3)n2)cc1 | · | 11 | ? | – | ? | –
c1ccc(CC2=NCCN2)cc1 | ? | – | · | – | · | –
CN(Cc1ccc(C(C)(C)C)cc1)C(=O)C1CCN(C(=O)Nc2ccccc2)CC1 | 13µM | · | ? | 10µM | ? | ·
O=C(COc1ccc(Br)cc1)Nc1nc(-c2cccnc2)cs1 | – | – | · | – | · | –
CN1c2ccc([N+](=O)[O-])cc2CC2(C(=O)NC(=O)N(c3ccc(Br)cc3)C2=O)C1c1ccccc1 (stereo unspecified) | ? | – | – | 1.7µM | ? | –
CN(CCOc1ccccc1)C(=O)c1cc(S(=O)(=O)N2CCOCC2)ccc1Cl | – | · | – | ? | – | ·
CC(=O)Nc1ccc(N2C(C(C)=O)=NN(c3ccc(Cl)cc3)C2c2sccc2C)cc1 (stereo unspecified) | ? | – | ? | 9.3µM | 21µM | –
Cc1cc(NC(=O)COc2ccc(C)c(C)c2)no1 | ? | 39 | – | – | – | 65

Source: PubChem
